The list shows a part of the results. No count for the full screen is at hand.
Molecular target: furin, P09958
Assay: furin cleavage Z-score vs untreated control; higher = more cleavage, active = 3.5 or more, inactive = 1 or less, 8 variable residues between constant flanks
Description: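 Multiplexed peptide-cDNA fusion cleavage assay. 8-mer variable peptides flanked by constant Cys-Ala (N-term) and Ala-Gly-Asn-Ala-Ser-Ala-Ser-Ala (C-term) and conjugated to a cDNA oligonucleotide were bead-immobilised via the N-terminus. They were treated with purified furin at a 1:10 enzyme:substrate ratio in 50 mM HEPES pH 7.5, 1 mM CaCl2, 100 mM NaCl for 7.5, 15 or 30 min. Released cDNA was counted by next-generation sequencing, and log counts versus no-furin controls were lowess-adjusted and converted to robust Z-scores.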

Chain of furin, P09958 (P09958 whole entry): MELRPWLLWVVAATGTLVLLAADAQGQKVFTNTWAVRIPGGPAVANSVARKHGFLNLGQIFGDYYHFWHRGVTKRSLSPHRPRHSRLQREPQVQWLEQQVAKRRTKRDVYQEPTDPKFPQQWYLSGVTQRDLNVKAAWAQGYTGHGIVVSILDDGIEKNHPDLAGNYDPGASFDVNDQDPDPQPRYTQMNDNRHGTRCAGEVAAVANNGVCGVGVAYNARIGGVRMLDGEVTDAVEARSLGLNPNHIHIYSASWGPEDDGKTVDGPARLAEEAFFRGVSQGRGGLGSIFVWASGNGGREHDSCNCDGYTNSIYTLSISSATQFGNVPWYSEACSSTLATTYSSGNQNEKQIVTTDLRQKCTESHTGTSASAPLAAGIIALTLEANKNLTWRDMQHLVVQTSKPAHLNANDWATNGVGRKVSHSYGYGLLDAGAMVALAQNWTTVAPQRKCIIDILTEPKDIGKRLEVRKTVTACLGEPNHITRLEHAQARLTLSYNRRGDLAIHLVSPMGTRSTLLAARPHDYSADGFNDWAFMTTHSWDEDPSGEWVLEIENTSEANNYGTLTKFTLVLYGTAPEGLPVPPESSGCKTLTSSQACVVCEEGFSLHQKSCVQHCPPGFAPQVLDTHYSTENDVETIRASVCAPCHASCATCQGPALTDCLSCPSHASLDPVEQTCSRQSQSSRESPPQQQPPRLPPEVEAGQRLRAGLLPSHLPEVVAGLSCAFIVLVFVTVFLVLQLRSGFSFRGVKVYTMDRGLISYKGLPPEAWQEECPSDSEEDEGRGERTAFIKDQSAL

Sequence | furin cleavage Z-score (7.5 min) | furin cleavage Z-score (15 min) | furin cleavage Z-score (30 min)
CADRSRTPRGAGNASASA [FS-759] | 3.99 (active) | 4.25 (active) | 4.12 (active)
CAGASRSPRGAGNASASA [FS-237] | 3.32 | 4.49 (active) | 5.42 (active)
CAGWLLSPRGAGNASASA [HC208] | 0.27 (inactive) | -1.63 (inactive) | 0.774 (inactive)
CAGAARLPRGAGNASASA [FS-777] | 0.571 (inactive) | 1.37 | 2.25
CAPERRDVCWAGNASASA [FS-1677] | -0.617 (inactive) | -1.12 (inactive) | 0.841 (inactive)
CASRCGSGPWAGNASASA [HC458] | -0.489 (inactive) | -1.8 (inactive) | -0.818 (inactive)
CALRRRQKRQAGNASASA [FS-1234] | 11.3 (active) | 12.6 (active) | 9.62 (active)
CAFPDRVKRNAGNASASA [FS-770] | 3.16 | 3.37 | 3.96 (active)
CAWLKRQKRNAGNASASA [FS-318] | 12.5 (active) | 12.8 (active) | 10.3 (active)
CATWHRLRKGAGNASASA [FS-1427] | -1.13 (inactive) | -0.138 (inactive) | -1.3 (inactive)
CALRRRLRKQAGNASASA [FS-362] | 4.47 (active) | 6.23 (active) | 5.78 (active)
CACGKRFKKNAGNASASA [FS-219] | 1.2 | -0.0472 (inactive) | 1.28
CAERRRQAGAAGNASASA [FS-1879] | -0.934 (inactive) | -0.697 (inactive) | -1.89 (inactive)
CAFDQGWGPIAGNASASA [HC393] | -0.624 (inactive) | -1.32 (inactive) | -0.893 (inactive)
CATTPCSGSGAGNASASA [HC1936] | -2.04 (inactive) | 2.2 | -0.763 (inactive)
CASTPCSGHLAGNASASA [HC2536] | -0.918 (inactive) | -1.44 (inactive) | -0.11 (inactive)
